Test results reported in the supplement of paper PMC7411640.
Structures can show the parent of a compound that is named as a salt.

system: MDA-MB-468; experiment: phospho-S6 immunofluorescence (DAPI-normalised), per-plate z-score; higher = higher phospho-S6 signal (less pathway suppression); conditions: co-treatment: vehicle; 24 h
Method: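 GPCR-targeted compound library (MedChemExpress HY-L006) tested on MDA-MB-468 PTEN-null TNBC cells in 384-well plates at 0.1, 1 or 10 uM, combined with vehicle, GDC0941 450 nM or lapatinib 1 uM, for 24 h. Phospho-S6 (S240/244) immunofluorescence normalised to DAPI and expressed as a per-plate z-score; values are the mean of biological triplicates.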

Point of comparison: `COc1cc2nc(N3CCN(C(=O)C4COc5ccccc5O4)CC3)nc(N)c2cc1OC` (centres undefined) [Doxazosin (mesylate)] (compound 10 µM), “phospho-S6 immunofluorescence (z-score)” value -8.17. Against it:
- O=c1ccccn1CC1(O)CCN(Cc2ccccc2)CC1 (compound 10 µM) — higher, 0.48
- CCCCc1nc(Cl)c(CO)n1Cc1ccc(-c2ccccc2-c2nnn[nH]2)cc1 [Losartan (potassium)] (compound 10 µM) — higher, 0.81
- CC(C)C[C@H](NC(=O)CNC(=O)[C@H](Cc1ccc(O)cc1)NC(=O)[C@H](CO)NC(=O)[C@H](Cc1c[nH]c2ccccc12)NC(=O)[C@H](Cc1cnc[nH]1)NC(=O)[C@@H]1CCC(=O)N1)C(=O)N[C@@H](CCCNC(=N)N)C(=O)N1CCC[C@H]1C(=O)NCC(N)=O [Gonadorelin (acetate)] (compound 10 µM) — higher, 0.07
- Cc1nc(C(=O)N2CCC[C@H]2Cc2nnc(-c3ccccc3)o2)c(-c2ccccc2F)s1 (compound 10 µM) — higher, 0.17
- CCCc1nc2c(C)cc(-c3nc4ccccc4n3C)cc2n1Cc1ccc(-c2ccccc2C(=O)O)cc1 [Telmisartan] (compound 10 µM) — higher, 0.35
- COc1ccccc1Oc1c(NS(=O)(=O)c2ccc(C)cn2)nc(-c2ccncc2)nc1OC [Avosentan] (compound 10 µM) — higher, -0.65
- COc1cc(/C=C/C(=O)O)ccc1O [Ferulic acid (sodium)] (compound 10 µM) — higher, 0.33
- Cc1ccc(Sc2ccccc2N2CCNCC2)c(C)c1 [Vortioxetine (hydrobromide)] (compound 10 µM) — lower, -9.37
